Reference: PubChem BioAssay (NCATS)
Results filed as inconclusive are left out. Calls of active or inactive are those of the source. Unless noted, calls follow the shape of the full dose curve.

Legend:
[1] = biological target: Estrogen receptor (Homo sapiens) (UniProt P03372); assay: qHTS assay for small molecule antagonists of estrogen receptor alpha signaling (AID 588513; active = well fitted curve in the direction sought with a large enough effect in the signal ratio, with a control signal flat, not every such curve was filed as active; the % refers to the signal ratio; also: potency is read from the fitted curve at half-maximal effect)
Chain of Estrogen receptor (Homo sapiens) (P03372 whole entry, looked up): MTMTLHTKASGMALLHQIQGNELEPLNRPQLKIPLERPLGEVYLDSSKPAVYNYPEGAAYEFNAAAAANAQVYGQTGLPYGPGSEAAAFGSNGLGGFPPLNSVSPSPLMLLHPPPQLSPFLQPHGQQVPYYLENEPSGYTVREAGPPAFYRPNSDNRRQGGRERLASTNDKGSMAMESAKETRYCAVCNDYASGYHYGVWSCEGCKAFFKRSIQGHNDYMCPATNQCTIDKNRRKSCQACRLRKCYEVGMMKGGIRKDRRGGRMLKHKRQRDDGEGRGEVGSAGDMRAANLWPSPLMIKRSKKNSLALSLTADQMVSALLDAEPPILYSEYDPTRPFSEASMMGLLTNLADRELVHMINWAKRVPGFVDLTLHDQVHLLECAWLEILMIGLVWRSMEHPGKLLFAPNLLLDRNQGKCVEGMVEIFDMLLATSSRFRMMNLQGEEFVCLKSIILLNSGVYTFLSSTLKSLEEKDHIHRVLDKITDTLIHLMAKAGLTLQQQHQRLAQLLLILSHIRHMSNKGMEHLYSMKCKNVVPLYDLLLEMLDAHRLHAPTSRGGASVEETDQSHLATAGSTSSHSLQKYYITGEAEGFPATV
In short: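 ER-alpha-UAS-bla GripTite HEK 293 cells in 2% charcoal/dextran-treated FBS medium; compounds titrated (1:2, duplicate), then stimulated with 0.5 nM 17-beta-estradiol for 18 h at 37C. CCF4 beta-lactamase fluorescence; Hill-fit IC50 and efficacy.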

[2] = biological target: Estrogen receptor (Homo sapiens) (UniProt P03372); assay: qHTS assay for small molecule agonists of estrogen receptor alpha signaling (AID 588514);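 also: 0% = vehicle only and 100% = reference agonist; nearly all actives have a fitted effect of over 70% in size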
In short: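 ER-alpha-UAS-bla GripTite HEK293 cells, 5000/well in 2% charcoal/dextran-stripped FBS medium, treated with compound titrations 18 h at 37 C. CCF4 beta-lactamase read by fluorescence after 2 h RT; normalised to 20 nM 17-beta-estradiol (100%) and DMSO (0%), Hill fit for EC50 and efficacy.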

[3] = biological target: Vitamin D3 receptor (Homo sapiens) (UniProt P11473); assay: qHTS assay for small molecule antagonists of vitamin D receptor signaling (AID 588541); also: potency is read from the fitted curve at half-maximal effect
Chain of Vitamin D3 receptor (Homo sapiens) (P11473 whole entry, looked up): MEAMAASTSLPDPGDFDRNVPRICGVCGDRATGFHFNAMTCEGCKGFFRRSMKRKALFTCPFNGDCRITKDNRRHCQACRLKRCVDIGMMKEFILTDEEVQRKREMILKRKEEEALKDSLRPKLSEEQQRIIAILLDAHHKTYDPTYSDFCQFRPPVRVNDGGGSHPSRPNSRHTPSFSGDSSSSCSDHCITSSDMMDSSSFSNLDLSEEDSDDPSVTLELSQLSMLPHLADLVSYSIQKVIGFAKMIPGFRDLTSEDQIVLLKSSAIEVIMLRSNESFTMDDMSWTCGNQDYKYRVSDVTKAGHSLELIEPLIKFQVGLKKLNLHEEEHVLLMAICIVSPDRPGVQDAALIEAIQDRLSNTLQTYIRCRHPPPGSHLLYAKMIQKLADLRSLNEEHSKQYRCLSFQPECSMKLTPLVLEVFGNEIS
In short: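 Antagonist-mode beta-lactamase reporter assay: HEK293T VDR-UAS-bla cells were exposed to titrated compound alongside 1-alpha,25-dihydroxyvitamin D3 at 3 nM final for 16 h. Values were normalized to the 50 nM agonist control and DMSO basal, with IC50 and efficacy from Hill equation fits.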

[4] = biological target: Vitamin D3 receptor (Homo sapiens) (UniProt P11473); assay: qHTS assay for small molecule agonists of vitamin D receptor signaling (AID 588543);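 also: 0% = DMSO basal and 100% = reference agonist control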
In short: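 VDR-UAS-bla HEK293T cells, 2000/well, 2% charcoal-stripped FBS; compound titration 16 h at 37 C; CCF4 beta-lactamase ratio read. Normalized to 50 nM 1-alpha,25-dihydroxyvitamin D3 (100%) and DMSO; Hill fit gives EC50, efficacy.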

[5] = qHTS assay for small molecule agonists of retinoid X receptor alpha signaling (AID 588544); settings: HEK293T RXRa-UAS-bla, beta-lactamase reporter, 18 h; 530 nm emission; also: potency is read from the fitted curve at half-maximal effect;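 as to activation: 0% = DMSO basal wells and 100% = reference agonist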
[6] = biological target: Retinoic acid receptor RXR-alpha (Homo sapiens) (UniProt P19793); assay: as above
Chain of Retinoic acid receptor RXR-alpha (Homo sapiens) (P19793 whole entry, looked up): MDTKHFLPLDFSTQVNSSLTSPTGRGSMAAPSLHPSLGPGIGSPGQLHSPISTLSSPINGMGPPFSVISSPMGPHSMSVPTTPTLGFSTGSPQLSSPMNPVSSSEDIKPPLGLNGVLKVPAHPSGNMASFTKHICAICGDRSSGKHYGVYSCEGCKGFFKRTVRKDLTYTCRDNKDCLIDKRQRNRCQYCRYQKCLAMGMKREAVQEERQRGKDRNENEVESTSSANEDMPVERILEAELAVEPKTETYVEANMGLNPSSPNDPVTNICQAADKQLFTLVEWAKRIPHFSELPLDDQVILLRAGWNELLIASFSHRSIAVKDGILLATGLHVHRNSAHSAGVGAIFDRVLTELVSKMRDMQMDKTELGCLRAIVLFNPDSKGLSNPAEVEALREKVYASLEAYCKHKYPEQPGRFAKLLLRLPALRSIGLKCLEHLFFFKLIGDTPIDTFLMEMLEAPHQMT

[7] = biological target: Thyroid hormone receptor beta (Homo sapiens) (UniProt P10828); assay: qHTS assay for small molecule agonists of thyroid hormone receptor beta signaling (AID 588545)
Chain of Thyroid hormone receptor beta (Homo sapiens) (P10828 whole entry, looked up): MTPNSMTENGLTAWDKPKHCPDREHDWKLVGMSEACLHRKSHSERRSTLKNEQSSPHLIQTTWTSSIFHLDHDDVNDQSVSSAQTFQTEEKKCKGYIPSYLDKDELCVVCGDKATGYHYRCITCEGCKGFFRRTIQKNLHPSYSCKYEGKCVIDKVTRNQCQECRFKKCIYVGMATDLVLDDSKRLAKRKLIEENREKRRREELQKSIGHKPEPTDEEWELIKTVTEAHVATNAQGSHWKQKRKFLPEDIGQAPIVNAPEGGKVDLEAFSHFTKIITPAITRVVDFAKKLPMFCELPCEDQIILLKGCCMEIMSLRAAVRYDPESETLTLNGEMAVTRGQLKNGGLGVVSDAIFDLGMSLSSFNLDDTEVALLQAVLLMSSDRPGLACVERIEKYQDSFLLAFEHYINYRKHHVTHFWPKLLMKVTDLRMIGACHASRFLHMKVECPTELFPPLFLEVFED
In short: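 In this cell-based screen, titrated compounds act on HEK 293 cells held in medium with 2% charcoal/dextran FBS, NEAA and pyruvate for 18 hrs at 37 C. Responses are expressed relative to T3 (10 nM) as 100% and basal DMSO as 0%.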

[8] = qHTS assay for small molecule antagonists of retinoid X receptor alpha signaling (AID 588546; active = well fitted inhibition curve with a large enough effect in the signal ratio, with a control signal flat, not every such curve was filed as active; the % refers to the signal ratio;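 also: cells stimulated with 9-cis-retinoic acid as agonist; % is scaled to controls: 0 for no effect and ±100 for the full control effect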); settings: HEK293T RXRa-UAS-bla, beta-lactamase ratio, antagonist mode; measured here: W530 green channel, cytotoxicity proxy
In short: (§1)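 Beta-lactamase reporter inhibition, read as CCF4 fluorescence ratio (ex 405, em 460/530 nm) after 2 h at RT. HEK293T UAS-bla cells, 2500/well, were stimulated with 9-cis-RA at 500 or 100 nM final alongside test compound for 18 h at 37 C.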

[9] = biological target: Retinoic acid receptor RXR-alpha (Homo sapiens) (UniProt P19793); assay: as above; settings: HEK293T RXRa-UAS-bla, beta-lactamase ratio, antagonist mode
In short: as §1

[10] = biological target: Thyroid hormone receptor beta (Homo sapiens) (UniProt P10828); assay: qHTS assay for small molecule antagonists of thyroid hormone receptor beta signaling (AID 588547; active = well fitted inhibition curve with a large enough effect in the signal ratio, with a control signal flat, not every such curve was filed as active; the % refers to the signal ratio;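 also: cells stimulated with 0.4 nM T3 agonist during compound exposure; series mostly up to about 77 µM; % is scaled to controls: 0 for no effect and ±100 for the full control effect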); settings: TR-UAS-bla HEK293, beta-lactamase ratio, antagonist mode, 18 h
In short: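 Inhibition of T3-driven (0.4nM final) beta-lactamase reporter activity was measured over 0.59 nM to 92 uM compound after 18 h at 37 C. The cells were GripTite HEK293 TR-UAS-bla in charcoal/dextran-stripped serum, with CCF4 ratio read-out and IC50 from Hill fits.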

[11] = qHTS assay for small molecule activators of the nuclear factor-kappa B (NF-kB) signaling pathway (AID 651749; active = well fitted activation curve with a large enough effect in the signal ratio; the % refers to the signal ratio; also: series mostly up to about 77 µM; % of control where 0% means no effect); settings: NF-kB-bla ME-180 cells, beta-lactamase FRET ratio, 16 h; activation: stronger effect = higher value
In short: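 Readout: beta-lactamase reporter driven by an NF-kB response element, detected fluorescently as loss of FRET. Cells were the ME-180 line, treated 16 hr at 37C with pin-transferred compound.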

[12] = qHTS assay for environmental chemicals that activate the Aryl hydrocarbon Receptor (AhR) signaling pathway (AID 651777; active = well fitted curve in the direction sought with a large enough effect; an effect the other way counts as inactive or inconclusive; also: % of control where 0% means no effect; nearly all actives have a fitted effect of over 15% in size); settings: 1A2-DRE human hepatoma cells, luciferase, 24 h; activation: stronger effect = higher value
In short: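 Luminescence (One-Glo, 30 min, room temperature) reports AhR-driven luciferase in stably transfected human hepatoma cells bearing DRE and CYP1A2 promoter. Cells (1,200/well) were treated with compound for 24 hr at 37 C in qHTS format.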

[13] = biological target: Peroxisome proliferator-activated receptor alpha (Homo sapiens) (UniProt Q07869); assay: qHTS assay for small molecule agonists of the peroxisome proliferator-activated receptor alpha (PPARalpha) signaling pathway (AID 651778; active = well fitted curve in the direction sought with a large enough effect; an effect the other way counts as inactive or inconclusive; also: % of control where 0% means no effect); settings: PathHunter PPARalpha complementation, chemiluminescence, 6 h; max response: stronger effect = higher value
Chain of Peroxisome proliferator-activated receptor alpha (Homo sapiens) (Q07869 whole entry, looked up): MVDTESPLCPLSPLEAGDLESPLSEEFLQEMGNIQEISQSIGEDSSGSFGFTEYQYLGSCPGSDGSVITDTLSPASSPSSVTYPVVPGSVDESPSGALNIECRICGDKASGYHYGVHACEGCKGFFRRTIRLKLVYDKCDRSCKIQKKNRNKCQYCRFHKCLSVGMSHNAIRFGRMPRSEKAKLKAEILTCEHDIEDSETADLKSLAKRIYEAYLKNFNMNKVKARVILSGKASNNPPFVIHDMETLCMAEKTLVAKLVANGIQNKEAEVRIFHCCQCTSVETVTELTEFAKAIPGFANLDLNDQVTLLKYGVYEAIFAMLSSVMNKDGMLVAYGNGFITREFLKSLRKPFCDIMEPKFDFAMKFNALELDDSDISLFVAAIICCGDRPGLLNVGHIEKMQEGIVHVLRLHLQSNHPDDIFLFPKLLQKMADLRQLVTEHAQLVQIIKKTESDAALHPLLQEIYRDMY
In short: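 Chemiluminescence from complemented enzyme reported PPARalpha activation in cells after 6 hr of compound treatment at 37 C. The detection reagent was incubated for 60 min at room temperature, and compounds were scored as agonists.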

[14] = qHTS assay for small molecule agonists of the antioxidant response element (ARE) signaling pathway measured by Nrf2-dependant transcriptional activity (AID 720636; active = well fitted curve in the direction sought with a large enough effect in the repeat runs; an effect the other way counts as inactive or inconclusive; also: % of control where 0% means no effect)
In short: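 Nrf2-dependent transcription read as ONE-Glo luciferase signal from ARE-luc HepG2 reporter cells after 16 hr compound treatment at 37 C, 5% CO2, in assay medium with 1% dialyzed FBS.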

[15] = qHTS assay for small molecule agonists of the antioxidant response element (ARE) signaling pathway measured by Nrf2-dependant transcriptional activity - cell viability counter screen (AID 720653; active = well fitted curve in the direction sought with a large enough effect in the repeat runs; an effect the other way counts as inactive or inconclusive; also: potency is read from the fitted curve at half-maximal effect; as to max response: % is scaled to controls: 0 for no effect and ±100 for the full control effect); settings: ARE-bla HepG2 viability, CellTiter-Glo ATP luminescence, 16 h; max response: stronger effect = lower value
In short: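 Cytotoxicity counter screen: intracellular ATP quantified by CellTiter-Glo luminescence in the same ARE-bla HepG2 plates, after 16 h compound exposure and a 2 h beta-lactamase substrate step.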

[16] = qHTS assay for cell viability of HEK293 cells (AID 743288; active = well fitted curve in the direction sought with a large enough effect; an effect the other way counts as inactive or inconclusive; also: % is scaled to controls: 0 for no effect and ±100 for the full control effect; nearly all actives have a fitted effect of over 50% in size); settings: ATP luminescence (CellTiter-Glo), 18 h; max response: stronger effect = lower value
In short: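 Parental HEK293 cells, 2,000 per well, preincubated at least 5 h at 37 C, then exposed to compounds in DMSO for 18 h at 37 C. Viability by CellTiter-Glo ATP luminescence after 30 min at room temperature.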

[17] = qHTS assay for cell viability of the p53RE-bla HCT-116 cell line (AID 743292; active = well fitted curve in the direction sought with a large enough effect; an effect the other way counts as inactive or inconclusive; also: nearly all actives have a fitted effect of over 55% in size; also: potency is read from the fitted curve at half-maximal effect)
In short: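 ATP-based luminescent viability (CellTiter-Glo, 30 min RT) after 16 h compound treatment at 37 C of p53RE-bla HCT-116 cells, seeded at 4,000 cells/well and rested 5 h before dosing.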

[18] = biological target: Nuclear receptor subfamily 1 group I member 2 (Rattus norvegicus) (UniProt Q9R1A7); assay: qHTS assay for small molecule activators of the rat pregnane X receptor (rPXR) signaling pathway (AID 651751; call rule not given here; also: 0% is about no effect); settings: rPXR reporter cells, luciferase (One-Glo), 24 h
Chain of Nuclear receptor subfamily 1 group I member 2 (Rattus norvegicus) (Q9R1A7 whole entry, looked up): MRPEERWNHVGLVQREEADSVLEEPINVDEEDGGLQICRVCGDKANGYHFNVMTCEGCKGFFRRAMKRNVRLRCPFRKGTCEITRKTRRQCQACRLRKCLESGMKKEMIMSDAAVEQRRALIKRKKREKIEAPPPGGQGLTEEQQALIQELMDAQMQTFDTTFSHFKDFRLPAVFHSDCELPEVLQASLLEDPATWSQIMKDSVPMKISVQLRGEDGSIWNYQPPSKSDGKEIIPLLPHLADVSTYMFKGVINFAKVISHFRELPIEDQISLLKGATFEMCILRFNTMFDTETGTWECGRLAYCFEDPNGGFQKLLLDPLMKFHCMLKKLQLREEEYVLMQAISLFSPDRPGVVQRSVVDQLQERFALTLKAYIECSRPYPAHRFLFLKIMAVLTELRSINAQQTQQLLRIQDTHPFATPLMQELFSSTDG

[19] = qHTS assay for small molecule activators of the human pregnane X receptor (PXR) signaling pathway (AID 720659; call rule not given here; also: 0% is about no effect)
[20] = qHTS assay for small molecule antagonists of peroxisome proliferator-activated receptor delta signaling (AID 588535); settings: HEK293T PPARd-UAS-bla, beta-lactamase FRET ratio, 18 h; 460 nm channel;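 also: cells co-treated with a PPAR-delta agonist as stimulator during compound exposure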
In short: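 HEK293T PPAR-delta-UAS-bla cells, 4000/well, 2% charcoal/dextran FBS; 5 h 37 C; cpd titration; 18 h 37 C; CCF4 2 h RT; FI 460/530 nm; Hill fit → IC50, efficacy.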

Cn1c(=O)[nH]c(=O)n(C2CCCCC2)c1=O
-9.26%: max response [8]
inactive: Potency [1] | Potency [2] | Potency [3] | outcome [4] | Potency [6] | Potency [7] | max response [9] 5.47% | activity change % (negative = inhibition) [10] 4.13% | activation [11] -1.18% | activation [12] -1.1% | max response [13] -0.628% | Potency [14] | max response [15] -9.94% | max response [16] -7.06% | Potency [17] | max response [18] 1.25% | outcome [19]
-3.38%: max response [5]

C[N+](C)(C)CC(O)CCl (stereo unspecified)
-3.49%: max response [5]
1.91%: max response [20]
inactive: Potency [1] | Potency [2] | Potency [3] | outcome [4] | Potency [6] | Potency [7] | max response [9] 4% | activity change % (negative = inhibition) [10] -6.17% | activation [11] -1.69% | activation [12] 0.882% | max response [13] -0.685% | Potency [14] | max response [15] 0.797% | max response [16] -11.6% | Potency [17] | max response [18] 0.555% | outcome [19]
-3.33%: max response [8]

Cc1cc(C)c(N)c(Cl)c1
inactive: Potency [1] | Potency [2] | Potency [3] | outcome [4] | Potency [6] | Potency [7] | activity change % (negative = inhibition) [10] -1.82% | activation [12] -1.79% | max response [13] -1.91% | Potency [14] | max response [15] 2.61% | Potency [17] | max response [18] -0.981% | outcome [19]
24.2%: max response [20]
-1.71%: max response [5]

CCC(C)(C)C1CCC(O)CC1 (stereo unspecified)
9.01%: max response [8]
inactive: Potency [1] | Potency [2] | Potency [3] | outcome [4] | Potency [6] | Potency [7] | max response [9] -29.4% | activity change % (negative = inhibition) [10] -5.82% | activation [11] -0.533% | activation [12] -0.126% | max response [13] -0.406% | Potency [14] | max response [16] -3.71% | Potency [17] | max response [18] -1.01% | outcome [19]
-12.1%: max response [20]
-12.5%: max response [5]

O=C(O)CCCCCCCCCCC(=O)O
18.9%: max response [20]
2.61%: max response [8]
0.198%: max response [5]
inactive: Potency [1] | Potency [2] | Potency [3] | outcome [4] | Potency [6] | Potency [7] | max response [9] 7.09% | activity change % (negative = inhibition) [10] 17.5% | activation [11] -0.986% | activation [12] 3.26% | max response [13] -1.09% | Potency [14] | max response [15] -6.19% | max response [16] -10.8% | Potency [17] | max response [18] 0.83% | outcome [19]

COC(=O)c1ccccc1C(=O)O
47.6%: max response [20]
inactive: Potency [1] | Potency [2] | Potency [3] | outcome [4] | Potency [6] | Potency [7] | max response [9] -10.2% | activity change % (negative = inhibition) [10] -12.2% | activation [11] -0.0496% | activation [12] 0.0502% | max response [13] -0.96% | Potency [14] | max response [15] -2.33% | max response [16] -13.6% | Potency [17] | max response [18] 2.64% | outcome [19]
-12.1%: max response [5]
-4.92%: max response [8]

COc1ccccc1NC(=O)CC(C)=O
7.64%: max response [8]
49.4%: max response [20]
inactive: Potency [1] | Potency [3] | outcome [4] | max response [9] -16% | activity change % (negative = inhibition) [10] -1.32% | activation [11] -0.04% | activation [12] 6.41% | max response [13] 0.153% | Potency [14] | max response [15] 2.57% | max response [16] -19.2% | Potency [17] | max response [18] 5.67%

O=[N+]([O-])C(CO)(CO)CO
-11.5%: max response [5]
26.9%: max response [20]
-5.31%: max response [8]
inactive: Potency [1] | Potency [2] | Potency [3] | outcome [4] | Potency [6] | Potency [7] | max response [9] 4.16% | activation [11] 0.34% | activation [12] -1.19% | max response [13] -3.92% | Potency [14] | max response [15] -10% | Potency [17] | max response [18] 0.128% | outcome [19]

CCOC(=O)COc1cc(-n2ncc(C(F)(F)F)c(C)c2=O)c(F)cc1Cl
9.89%: max response [5]
inactive: Potency [1] | Potency [3] | outcome [4] | Potency [6] | Potency [7] | activity change % (negative = inhibition) [10] -20.3% | activation [12] -2.83% | max response [13] -2.22% | Potency [14] | max response [15] 9.1% | max response [16] 2.7% | max response [18] -8.22% | outcome [19]
-4.58%: max response [20]

CO/N=C1\C[C@]2(C[C@@H]3C[C@@H](C/C=C(\C)C[C@@H](C)/C=C/C=C4\CO[C@@H]5[C@H](O)C(C)=C[C@@H](C(=O)O3)[C@]45O)O2)O[C@H](/C(C)=C/C(C)C)[C@H]1C
inactive: activation [12] 0.384% | Potency [14]
active: Potency [1] 7.94 µM [inhibitor] | Potency [3] 17.8 µM | Potency [15] 44.7 µM | Potency [17] 28.2 µM

CC(C)CCCCCCc1ccc(OCCOCCO)cc1
-48.7%: max response [5]
inactive: activation [12] -9.42% | Potency [14] | max response [15] -4.66% | max response [18] -16.1%
active: Potency [1] 28.2 µM [inhibitor] | Potency [6] 3.55 µM

CCOC(=O)CCCCCCCCC(=O)OCC
inactive: Potency [1] | Potency [2] | Potency [3] | Potency [6] | Potency [7] | max response [9] 0.487% | activation [12] 0.108% | max response [13] -3.28% | Potency [14] | max response [15] -13.4% | max response [16] -4.17% | Potency [17] | max response [18] 2.58% | outcome [19]
3.8%: max response [5]
-7.52%: max response [8]
